Laboratory results published in PubChem BioAssay AID697 (Columbia University Molecular Screening Center, 2007).
Out of some 96,000 compounds screened, about 100 (0.1%) were called active.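 Rule for the calls: active = activation at 2 µM above a set limit, the mean plus 5 SD (cut at about 37% in these data); inactive = the rest.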 The list comes from a sample in which actives are over-represented; it also holds similar structures and randomly drawn compounds.

molecular target: Tyrosine-protein phosphatase non-receptor type 22 (Homo sapiens) (UniProt Q9Y2R2); experiment: enhancers of human PTPN22 catalytic activity – biochemical, DiFMUP fluorescence, 2 µM, primary screen (AID 697); details: recombinant LYP, at 2 µM, stronger effect = higher value, 0 = plate median, 100 = signal doubled
Sequence (Q9Y2R2 whole entry, looked up): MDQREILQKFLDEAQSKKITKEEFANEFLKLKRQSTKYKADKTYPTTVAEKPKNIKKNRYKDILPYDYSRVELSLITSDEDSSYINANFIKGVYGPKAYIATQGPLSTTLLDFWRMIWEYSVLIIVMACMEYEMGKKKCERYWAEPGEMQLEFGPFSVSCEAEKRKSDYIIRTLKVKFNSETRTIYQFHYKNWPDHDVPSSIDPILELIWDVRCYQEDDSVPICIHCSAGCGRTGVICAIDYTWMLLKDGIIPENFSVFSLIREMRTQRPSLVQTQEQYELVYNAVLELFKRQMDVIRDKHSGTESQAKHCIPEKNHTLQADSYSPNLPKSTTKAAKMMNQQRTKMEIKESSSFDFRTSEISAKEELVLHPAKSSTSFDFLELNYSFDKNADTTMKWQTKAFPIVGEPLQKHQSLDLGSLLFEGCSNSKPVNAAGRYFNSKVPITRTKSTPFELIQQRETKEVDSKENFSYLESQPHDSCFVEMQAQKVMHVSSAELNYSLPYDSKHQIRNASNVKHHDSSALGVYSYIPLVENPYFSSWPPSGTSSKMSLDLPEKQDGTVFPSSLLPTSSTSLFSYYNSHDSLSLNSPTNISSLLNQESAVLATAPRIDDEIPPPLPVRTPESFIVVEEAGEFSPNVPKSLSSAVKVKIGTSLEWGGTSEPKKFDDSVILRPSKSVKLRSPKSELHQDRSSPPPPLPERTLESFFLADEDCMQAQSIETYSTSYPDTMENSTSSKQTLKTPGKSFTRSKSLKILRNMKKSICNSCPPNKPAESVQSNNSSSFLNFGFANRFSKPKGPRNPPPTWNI

activation, inactive:
O=C(CCN1C(=O)c2ccccc2C1=O)Nc1cccc(F)c1 7.2%
Clc1ccc(-n2nnnc2-c2cnc(-c3ccccn3)nc2-c2cccs2)cc1 3.1%
CCN(CC)CCNc1ccc(Cl)cc1[N+](=O)[O-] 14%
O=S(=O)(c1cccc2nonc12)N1CCN(c2cccc(Cl)c2)CC1 8.3%
Cc1noc(C)c1C(=O)N1CCOCC1 33%
COc1cccc(CNCCc2c[nH]c3ccccc23)c1OCc1ccccc1F 10.4%
CC(C)C(=O)Nc1nnc(Sc2ccc(N(C)C)cc2)s1 -2.7%
COc1cc2c(cc1OC)C(C(C)C)=NC(C)(C)C2 12.3%
CC1(C)OC(=O)N2CCc3ccccc3C21C (stereo unspecified) -7.1%
CC1(C)Cc2cccc(OCC(N)=O)c2O1 -3.7%
COCCCNC(=O)C1CC(=O)N(CCc2ccccc2)C1 (stereo unspecified) 3.1%
Cc1ccccc1OCc1nnc(SCC(=O)N2c3ccccc3Sc3ccc(Cl)cc32)o1 4.7%
Cc1ccc(S(=O)(=O)N2CCC(C(=O)NCC3CCCO3)CC2)cc1 (stereo unspecified) 0.4%
O=C(c1ccccc1)c1cc(-c2ccccn2)c(N2CCOCC2)s1 6.1%
CC(=O)C1=C(C)NC(C)=C(C(C)=O)C1c1cn(-c2ccccc2)nc1-c1cccs1 -3.9%
COC(=O)/C=C/C(=O)NCc1ccco1 -5.4%
COc1cc(C(=S)N2CCOCC2)cc(OC)c1OC(=O)c1cc([N+](=O)[O-])c(C)c([N+](=O)[O-])c1 7%
COc1ccc(CCN(C(=O)COc2ccccc2)c2nc(-c3ccccc3)cs2)cc1OC -13.3%
CCn1c(O)c2ccc(C(=O)N=NC(=O)c3cccnc3)cc2c1O 0.7%
CS(=O)(=O)N(Cc1ccc(Cl)cc1)c1ccc(C(=O)NCCSCc2ccco2)cc1 10.1%
Cc1ccc(NC(=O)CN2CCc3ccccc3C2)cc1 -4.9%
O=C(COc1ccc(S(=O)(=O)NCc2ccccc2)cc1)N1CCOCC1 2.4%
OC(COc1ccc2ccccc2c1)Cn1cncn1 (stereo unspecified) -5.7%
COC(=O)c1cccc(-n2[nH]nnc2=S)c1 -1.7%
O=C(Nc1ccc(Br)cc1)C1CCC(=O)N1Cc1ccccc1Cl (stereo unspecified) -2.1%
O=C(NN1C(=O)C2C3C=CC(C4CC34)C2C1=O)c1ccc(Cl)cc1 (stereo unspecified) 3.3%
CCOC(=O)CNC(=O)CSc1nc2cccnc2n1CC -4.9%
CCc1ccc(C(=O)CSc2nnc(C)c(=O)[nH]2)cc1 -2.7%
CCOc1c2ccc(C(=O)NCc3ccc(OC(F)(F)F)cc3)cc2nn1C 10%
CCc1ccc(C2C(C#N)=C(N)Oc3n[nH]c(CC(=O)OC)c32)cc1 (stereo unspecified) 5.3%
COc1ccc(N(CC(=O)NC2CCCCC2)C(=O)CNC(=O)c2ccco2)c(OC)c1 9.4%
Cc1cc(C)cc(N(CC(=O)N2CC=C(c3ccccc3)CC2)S(=O)(=O)c2c(C)noc2C)c1 -2.1%
O=C(NCCCn1ccnc1)Nc1ccc(Cl)cc1Cl 0.8%
O=C(Nc1ccccc1F)c1cc(S(=O)(=O)N2CCCCC2)cs1 -4.2%
c1ccc(-c2nc(NCc3ccco3)c3ccccc3n2)cc1 8%
CC(C)CNC(=O)CC(c1ccccc1)c1c(O)ccc2ccccc12 (stereo unspecified) -3.2%
Cc1nn(Cc2ccccc2)c2c1C(c1ccccc1)C(C#N)=C(N)O2 (stereo unspecified) -7.2%
Cc1ccc2[nH]c3c(=O)n(Cc4ccccn4)cnc3c2c1 -0.9%
COc1ccc(NS(=O)(=O)c2ccc(NC(=S)NC(=O)CC(C)C)cc2)cc1 4.5%
Cc1nc(NC2=NC(C(=O)Nc3ccc(Cl)cc3)CC(=O)N2)nc2ccccc12 (stereo unspecified) -2.8%
CN(C)c1ccc(/C=C2\NC(=S)N(Cc3ccccc3)C2=O)cc1 -19.7%
Cc1cc(C)c(S(=O)(=O)N2C=CC(C(F)(F)F)=NCC2)c(C)c1 16.2%
Cc1ccc(-c2nn(-c3ccccc3)cc2/C=N/NC(=O)c2ccc3c(c2)OCO3)cc1 -4.4%
O=C(O)CSCc1ccc(C(=O)O)o1 -1.8%
Cc1ccc(-n2c(=O)c(C#N)cc3c(=O)n4ccccc4nc32)cc1C 5.7%

activation, active:
Cc1ccccc1NC(=O)c1cc(S(=O)(=O)N2CCOCC2)cs1 38%
